Reference: publication PMC7862700, “An all-to-all approach to the identification of sequence-specific readers for epigenetic DNA modifications on cytosine”

Assays:
Test in all cases: DAPPL (digital affinity profiling via proximity ligation, sequencing); 10 mM Tris-HCl pH 7.5, 50 mM NaCl, 1 mM DTT, 4% glycerol, room temperature, 30 min; GST-TFs on glutathione beads, 16-mer random dsDNA library, 0.1% formaldehyde crosslink after washing; high values mean tight binding
FEV = biological target: T1, FEV (Homo sapiens, UniProt Q99581 1-238); conditions: protein: recombinant; tags: N-terminal GST; dsDNA, one strand shown
T1 sequence: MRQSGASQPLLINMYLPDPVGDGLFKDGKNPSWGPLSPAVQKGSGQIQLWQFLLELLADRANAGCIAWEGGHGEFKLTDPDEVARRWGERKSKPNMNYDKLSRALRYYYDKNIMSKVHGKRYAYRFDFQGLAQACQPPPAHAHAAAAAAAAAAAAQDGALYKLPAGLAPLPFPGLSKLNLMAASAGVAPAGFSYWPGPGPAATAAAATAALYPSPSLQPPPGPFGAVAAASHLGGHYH
Outline: (§1)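 Human transcription factors were made in yeast as GST fusions, captured on glutathione beads and barcoded with DNA. With a tag-only sample included, the pool was incubated with 200 nmole of a random double-stranded 16-mer DNA library in Tris/NaCl/DTT/glycerol buffer at room temperature for 30 min, then crosslinked with 0.1% formaldehyde after washing, ligated by proximity, amplified and sequenced. For binding signal, each hexamer's read frequency for a factor is divided by its frequency for the tag-only sample.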

ETV5 = ETV5 (Homo sapiens, UniProt P41161 1-510); conditions: protein: recombinant; tags: N-terminal GST; dsDNA, one strand shown
Sequence of ETV5 (P41161 whole entry): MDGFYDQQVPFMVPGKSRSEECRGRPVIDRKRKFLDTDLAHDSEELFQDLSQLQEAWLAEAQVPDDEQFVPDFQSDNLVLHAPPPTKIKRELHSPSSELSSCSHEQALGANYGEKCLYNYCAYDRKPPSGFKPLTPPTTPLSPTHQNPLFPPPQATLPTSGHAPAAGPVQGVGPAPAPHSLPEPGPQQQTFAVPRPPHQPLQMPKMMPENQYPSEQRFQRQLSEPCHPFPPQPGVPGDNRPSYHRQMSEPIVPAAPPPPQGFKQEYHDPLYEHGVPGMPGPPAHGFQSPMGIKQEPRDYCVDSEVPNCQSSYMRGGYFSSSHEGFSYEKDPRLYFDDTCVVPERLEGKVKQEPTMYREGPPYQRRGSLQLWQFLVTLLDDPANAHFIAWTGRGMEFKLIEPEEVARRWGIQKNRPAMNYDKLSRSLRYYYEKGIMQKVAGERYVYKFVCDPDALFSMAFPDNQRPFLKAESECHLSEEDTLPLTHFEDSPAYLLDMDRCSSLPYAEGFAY
Outline: as §1

HSF1 = HSF1 (Homo sapiens, UniProt Q00613 1-529); conditions: protein: recombinant; tags: N-terminal GST; chain copies: 3; dsDNA, one strand shown
Sequence of HSF1 (Q00613 whole entry): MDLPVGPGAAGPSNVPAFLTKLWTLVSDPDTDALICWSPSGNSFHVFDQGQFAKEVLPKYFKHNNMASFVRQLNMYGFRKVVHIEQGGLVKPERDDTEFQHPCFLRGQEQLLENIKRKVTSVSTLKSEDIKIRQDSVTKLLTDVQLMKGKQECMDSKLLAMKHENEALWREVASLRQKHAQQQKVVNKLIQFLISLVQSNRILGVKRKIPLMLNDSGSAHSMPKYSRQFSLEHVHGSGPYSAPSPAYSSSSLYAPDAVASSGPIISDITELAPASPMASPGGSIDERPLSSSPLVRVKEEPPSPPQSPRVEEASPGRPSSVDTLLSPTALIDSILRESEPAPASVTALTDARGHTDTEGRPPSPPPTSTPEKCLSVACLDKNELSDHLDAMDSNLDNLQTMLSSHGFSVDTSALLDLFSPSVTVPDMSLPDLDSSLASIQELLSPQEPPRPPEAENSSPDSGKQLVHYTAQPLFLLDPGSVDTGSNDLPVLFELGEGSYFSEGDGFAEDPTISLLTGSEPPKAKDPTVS
Outline: as §1

SPIC = biological target: T2, SPIC (Homo sapiens, UniProt Q8N5J4 1-248); conditions: protein: recombinant; tags: N-terminal GST; dsDNA, one strand shown
T2 sequence: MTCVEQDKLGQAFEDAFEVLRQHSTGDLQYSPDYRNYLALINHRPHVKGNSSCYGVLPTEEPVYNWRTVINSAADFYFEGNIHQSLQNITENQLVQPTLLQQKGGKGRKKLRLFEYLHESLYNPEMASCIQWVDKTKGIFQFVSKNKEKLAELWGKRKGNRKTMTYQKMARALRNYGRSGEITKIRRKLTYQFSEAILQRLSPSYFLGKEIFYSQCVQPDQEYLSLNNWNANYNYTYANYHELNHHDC
Outline: as §1

ELF4 = ELF4 (Homo sapiens, UniProt Q99607 1-663); conditions: protein: recombinant; tags: N-terminal GST; dsDNA, one strand shown
Sequence of ELF4 (Q99607 whole entry): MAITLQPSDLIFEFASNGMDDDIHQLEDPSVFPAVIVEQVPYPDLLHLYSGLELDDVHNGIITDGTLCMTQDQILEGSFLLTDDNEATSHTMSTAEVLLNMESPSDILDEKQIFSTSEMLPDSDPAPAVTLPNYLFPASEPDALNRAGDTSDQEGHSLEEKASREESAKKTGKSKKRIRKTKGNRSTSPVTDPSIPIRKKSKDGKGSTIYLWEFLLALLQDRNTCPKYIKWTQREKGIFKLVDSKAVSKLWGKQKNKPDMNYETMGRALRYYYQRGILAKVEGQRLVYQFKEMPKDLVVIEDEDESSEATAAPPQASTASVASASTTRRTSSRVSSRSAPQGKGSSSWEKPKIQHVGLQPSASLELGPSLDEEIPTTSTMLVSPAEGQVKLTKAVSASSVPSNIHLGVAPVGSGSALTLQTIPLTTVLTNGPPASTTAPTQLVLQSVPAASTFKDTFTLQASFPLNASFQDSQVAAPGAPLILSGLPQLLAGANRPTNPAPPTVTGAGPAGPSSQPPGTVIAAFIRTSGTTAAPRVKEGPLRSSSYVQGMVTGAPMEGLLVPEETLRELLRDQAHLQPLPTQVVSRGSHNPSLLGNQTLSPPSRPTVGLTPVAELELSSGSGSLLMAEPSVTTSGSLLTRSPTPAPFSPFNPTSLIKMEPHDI
Outline: as §1

ELK4 = biological target: T3, ELK4 (Homo sapiens, UniProt P28324-2 1-405); conditions: protein: recombinant; tags: N-terminal GST; dsDNA, one strand shown
T3 sequence: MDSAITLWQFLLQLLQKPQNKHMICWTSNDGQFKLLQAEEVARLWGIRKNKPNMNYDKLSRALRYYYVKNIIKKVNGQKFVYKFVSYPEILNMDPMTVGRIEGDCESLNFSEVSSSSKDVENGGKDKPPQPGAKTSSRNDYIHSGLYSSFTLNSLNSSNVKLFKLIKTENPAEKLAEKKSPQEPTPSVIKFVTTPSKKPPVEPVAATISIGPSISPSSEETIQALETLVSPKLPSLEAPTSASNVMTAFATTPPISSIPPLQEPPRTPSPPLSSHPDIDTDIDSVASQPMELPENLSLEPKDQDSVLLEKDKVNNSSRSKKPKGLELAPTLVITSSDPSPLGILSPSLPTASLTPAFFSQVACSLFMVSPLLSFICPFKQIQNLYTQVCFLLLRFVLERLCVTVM
Outline: as §1

ETV2 = biological target: T4, ETV2 (Homo sapiens, UniProt O00321 1-342); conditions: protein: recombinant; tags: N-terminal GST; dsDNA, one strand shown
T4 sequence: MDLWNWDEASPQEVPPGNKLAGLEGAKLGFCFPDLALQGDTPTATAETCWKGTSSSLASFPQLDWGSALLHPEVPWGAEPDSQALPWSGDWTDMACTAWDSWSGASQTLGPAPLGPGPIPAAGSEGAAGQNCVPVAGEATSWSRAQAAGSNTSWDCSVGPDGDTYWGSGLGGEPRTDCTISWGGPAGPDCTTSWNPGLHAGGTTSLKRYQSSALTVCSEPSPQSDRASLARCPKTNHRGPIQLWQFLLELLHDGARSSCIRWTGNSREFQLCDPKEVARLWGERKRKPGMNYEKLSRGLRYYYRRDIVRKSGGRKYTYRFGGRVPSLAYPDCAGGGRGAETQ
Outline: as §1

ELF3 = biological target: T5, ELF3 (Homo sapiens, UniProt P78545 1-371); conditions: protein: recombinant; tags: N-terminal GST; dsDNA, one strand shown
T5 sequence: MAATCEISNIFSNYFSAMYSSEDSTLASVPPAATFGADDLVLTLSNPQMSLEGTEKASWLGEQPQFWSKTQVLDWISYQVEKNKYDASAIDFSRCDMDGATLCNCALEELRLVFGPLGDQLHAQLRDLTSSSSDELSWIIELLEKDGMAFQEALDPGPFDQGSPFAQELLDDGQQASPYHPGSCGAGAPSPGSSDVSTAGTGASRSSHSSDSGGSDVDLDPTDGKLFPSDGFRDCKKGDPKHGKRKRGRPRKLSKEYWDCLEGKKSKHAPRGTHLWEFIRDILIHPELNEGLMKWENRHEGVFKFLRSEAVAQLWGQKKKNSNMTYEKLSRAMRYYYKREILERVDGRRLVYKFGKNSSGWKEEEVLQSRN
Outline: as §1

CRX = CRX (Homo sapiens, UniProt O43186 1-299); conditions: protein: recombinant; tags: N-terminal GST; dsDNA, one strand shown
Sequence of CRX (O43186 whole entry): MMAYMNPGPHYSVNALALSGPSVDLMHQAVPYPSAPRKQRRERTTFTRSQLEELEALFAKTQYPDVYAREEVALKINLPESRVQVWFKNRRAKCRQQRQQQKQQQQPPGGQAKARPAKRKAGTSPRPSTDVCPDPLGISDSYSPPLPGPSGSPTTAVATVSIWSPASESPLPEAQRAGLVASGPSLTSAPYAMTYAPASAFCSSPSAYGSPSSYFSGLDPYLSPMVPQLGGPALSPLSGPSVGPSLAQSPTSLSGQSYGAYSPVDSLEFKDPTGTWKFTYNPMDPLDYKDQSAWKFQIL
Outline: as §1

ETV1 = ETV1 (Homo sapiens, UniProt P50549 1-477); conditions: protein: recombinant; tags: N-terminal GST; dsDNA, one strand shown
Sequence of ETV1 (P50549 whole entry): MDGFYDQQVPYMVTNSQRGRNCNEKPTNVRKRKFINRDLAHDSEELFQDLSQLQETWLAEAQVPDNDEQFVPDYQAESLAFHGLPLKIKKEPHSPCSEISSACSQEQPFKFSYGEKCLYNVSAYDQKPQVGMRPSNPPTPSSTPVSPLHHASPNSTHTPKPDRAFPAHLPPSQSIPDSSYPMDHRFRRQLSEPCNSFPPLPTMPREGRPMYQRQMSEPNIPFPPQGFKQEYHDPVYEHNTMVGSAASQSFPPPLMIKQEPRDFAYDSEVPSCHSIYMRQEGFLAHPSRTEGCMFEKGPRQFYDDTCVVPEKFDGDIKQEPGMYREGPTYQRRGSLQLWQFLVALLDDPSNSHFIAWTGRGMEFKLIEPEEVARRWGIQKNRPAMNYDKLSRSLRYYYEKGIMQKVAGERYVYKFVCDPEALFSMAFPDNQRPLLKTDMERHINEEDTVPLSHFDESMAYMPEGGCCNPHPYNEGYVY
Outline: as §1

Sequence: ACTTGG
- binding signal (FEV): 1.17 fold enrichment (6-mer frequency, TF over GST control)
- binding signal (ETV5): 1.21 fold enrichment (6-mer frequency, TF over GST control)
- binding signal (HSF1): 1.09 fold enrichment (6-mer frequency, TF over GST control)
- binding signal (SPIC): 1.27 fold enrichment (6-mer frequency, TF over GST control)
- binding signal (ELF4): 1.31 fold enrichment (6-mer frequency, TF over GST control)
- binding signal (ELK4): 1.28 fold enrichment (6-mer frequency, TF over GST control)
- binding signal (ETV2): 1.15 fold enrichment (6-mer frequency, TF over GST control)
- binding signal (ELF3): 1.36 fold enrichment (6-mer frequency, TF over GST control)
- binding signal (CRX): 1.1 fold enrichment (6-mer frequency, TF over GST control)
- binding signal (ETV1): 1.25 fold enrichment (6-mer frequency, TF over GST control)
